Drawing on PubChem BioAssay (EPA / NIEHS), this text covers outcome and AC50 for 34 molecules.

Where “and” joins values, the source holds several entries; their conditions need not be identical. Equal values may be shown once. Records with an inconclusive call do not appear. A structure can be active in one record and inactive in another. Calls of active or inactive are those of the source. The calls were made as follows, unless noted: active = hit-call score of the fitted dose curve at least 0.9, where 1 is the maximum; inconclusive = response in the unintended direction; inactive = score below 0.9.

For assay [1], the target named is Estrogen receptor (Homo sapiens) (UniProt P03372). The assay can be described thus: CCTE_Deisenroth_AIME_384WELL_LUC_Active: CCTE's 384-well Estrogen Receptor Transactivation Assay with AIME metabolic competence (ERTA luciferase; metabolism positive), Deisenroth Lab (AID 2284030). Summed up:
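AIME metabolism-positive mode: chemicals 0.002 - 200 uM, 2 h with alginate-bound PB/BNF-induced rat S9 → medium to VM7Luc4E2 ERTA, 24 h → luciferase. Positive fit vs 17beta-estradiol; n=4 typical.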

Assay [2] can be described thus: CCTE_Deisenroth_AIME_384WELL_CTox_Active: Cytotoxicity Assessment (CTOX) in CCTE's 384-well Estrogen Receptor Transactivation Assay with AIME metabolic competence (metabolism positive), Deisenroth Lab (AID 2284037).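 Also: chemicals first conditioned 2 h by alginate-bound induced rat liver S9 before cells; activity means signal loss indicating cell death.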 An outline of the steps: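 VM7Luc4E2 breast cells received medium pre-incubated 2 h with chemical over alginate microspheres holding induced male Sprague Dawley rat liver S9; viability read 24 h later by protease-substrate fluorescence. Loss of signal, bidirectional fit, 0.002–200 uM.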

The target of assay [3] is Estrogen receptor (Homo sapiens) (UniProt P03372). In words: CCTE_Deisenroth_AIME_384WELL_LUC_Inactive: CCTE's 384-well Estrogen Receptor Transactivation Assay without AIME metabolic competence (ERTA luciferase; metabolism negative), Deisenroth Lab (AID 2284038).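 Also: hits raise estrogen receptor luciferase signal so potencies reflect agonists.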 An outline of the steps: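 VM7Luc4E2 ER transactivation, luciferase bioluminescence after 24 h, using medium pre-incubated 2 h with S9-free alginate microspheres. Concentrations 0.002–200 uM; gain of signal fitted relative to 17beta-estradiol.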

The nature of assay [4]: CCTE_Deisenroth_AIME_384WELL_CTox_Inactive: Cytotoxicity Assessment (CTOX) in CCTE's 384-well Estrogen Receptor Transactivation Assay without AIME metabolic competence (metabolism negative), Deisenroth Lab (AID 2284039).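 Also: cell viability via live-cell protease substrate cleaved to fluorescent probe; cells exposed 24 h to medium preincubated 2 h with alginate-water beads without S9.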 An outline of the steps: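 Metabolism-negative arm: chemicals (10-point, 0.002 - 200 uM) preincubated 2 h with alginate-water lids, medium moved onto VM7Luc4E2 cells for 24 h. Fluorescent live-cell protease readout; bidirectional curve fit.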

Assay [5] deals with Estrogen receptor (Homo sapiens) (UniProt P03372). The assay can be described thus: CCTE_Deisenroth_AIME_384WELL_LUC_Shift: CCTE's 384-well Estrogen Receptor Transactivation Assay with AIME metabolic competence data shift (ERTA luciferase; difference in metabolism positive and negative), Deisenroth Lab (AID 2284041; active = hit-call score of the fitted dose curve at least 0.9, where 1 is the maximum; inactive = score below 0.9;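 also: shift is response with S9 minus without S9 so positive means metabolism raised ER signal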). Summed up: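 Here, parent compounds undergo 2 h phase I metabolism by PB/BNF-induced rat S9 before 24 h transactivation in VM7Luc4E2 cells; the curve models S9-positive minus S9-negative response over a 10-point series.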

The nature of assay [6]: CCTE_Shafer_MEA_dev_firing_rate_mean: CCTE's Neural Network Formation Assay for Mean Firing Rate, Shafer Lab (AID 2284031; active = hit-call score of the fitted dose curve at least 0.9, where 1 is the maximum; inactive = score below 0.9;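 as to AC50: curve fitted for loss of firing so AC50 reflects decreased mean firing rate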). An outline of the steps:
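Steps: seed rat cortical cells (1.5 x 10^5/well) with laminin on PEI-coated MEA; dose day 0; record DIV 5/7/9/12, full media and compound exchange after DIV 5 and 9 recordings; compute well-mean firing rate AUC.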

Assay [7] is described as follows: CCTE_Shafer_MEA_dev_per_burst_spike_percent: CCTE's Neural Network Formation Assay for Percent of Spikes in a Burst, Shafer Lab (AID 2284032; active = hit-call score of the fitted dose curve at least 0.9, where 1 is the maximum; inactive = score below 0.9;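 as to AC50: fitted as a decrease in burst spike percentage below DMSO baseline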). Summed up:
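Value is trapezoidal AUC over recordings on days 5, 7, 9 and 12 of the well-mean fraction of spikes falling in single-electrode bursts; rat cortical cultures exposed continuously from plating, treatment renewed DIV 5 and 9, fitted downward against DMSO.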

Assay [8] is described as follows: CCTE_Shafer_MEA_dev_active_electrodes_number: CCTE's Neural Network Formation Assay for Number of Active Electrodes, Shafer Lab (AID 2284040).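 As to AC50: potency for loss of active electrodes versus DMSO so lower counts are hits.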 Summed up: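 Counts electrodes per well firing at least 5 spikes/min, recorded on days 5, 7, 9 and 12 in rat cortical cultures dosed continuously from plating (treatment refreshed DIV 5, 9). Value is the area under the curve over recordings, fitted downward relative to DMSO.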

A short description of assay [9]: CCTE_Shafer_MEA_dev_burst_rate: CCTE's Neural Network Formation Assay for Burst Rate, Shafer Lab (AID 2284042; active = hit-call score of the fitted dose curve at least 0.9, where 1 is the maximum; inactive = score below 0.9;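 as to AC50: potency for loss of burst rate below DMSO control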). An outline of the steps: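 Cells plated, treated day 0; recorded DIV 5, 7, 9, 12; fed and re-treated DIV 5, 9. Endpoint: bursts per recording time, active-electrode well mean, trapezoidal AUC, fitted in decreasing direction against DMSO baseline.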
A short description of assay [10]: CCTE_Deisenroth_AIME_96WELL_CTox_Inactive: Cytotoxicity Assessment (CTOX) in CCTE's 96-well Estrogen Receptor Transactivation Assay without AIME metabolic competence (metabolism negative), Deisenroth Lab (AID 2284029). Summed up:
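Metabolism-negative mode: alginate-water lids without rat S9, 2 h pre-incubation of 10-point series (0.002 - 200 uM). Conditioned medium on VM7Luc4E2 cells 24 h; loss of fluorescent live-cell protease signal marks cytotoxicity.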

Sequence of Estrogen receptor (Homo sapiens) (P03372 whole entry, looked up): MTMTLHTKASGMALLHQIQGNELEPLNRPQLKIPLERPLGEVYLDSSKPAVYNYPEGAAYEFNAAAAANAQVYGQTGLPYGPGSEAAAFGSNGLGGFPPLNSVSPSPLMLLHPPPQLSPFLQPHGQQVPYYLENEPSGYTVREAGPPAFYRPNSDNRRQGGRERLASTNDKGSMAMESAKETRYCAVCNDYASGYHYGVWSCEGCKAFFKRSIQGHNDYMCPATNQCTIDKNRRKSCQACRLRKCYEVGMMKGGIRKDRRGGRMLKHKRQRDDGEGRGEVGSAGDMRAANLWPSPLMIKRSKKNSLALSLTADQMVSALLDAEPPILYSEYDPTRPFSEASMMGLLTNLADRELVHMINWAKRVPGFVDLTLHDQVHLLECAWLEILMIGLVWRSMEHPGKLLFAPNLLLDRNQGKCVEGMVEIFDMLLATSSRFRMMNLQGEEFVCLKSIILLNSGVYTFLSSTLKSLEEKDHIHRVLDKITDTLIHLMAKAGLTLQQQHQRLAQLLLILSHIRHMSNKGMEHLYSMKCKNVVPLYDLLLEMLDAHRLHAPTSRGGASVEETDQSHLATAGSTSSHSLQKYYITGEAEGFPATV

As to `O=C1CN(N=Cc2ccc([N+](=O)[O-])o2)C(=O)N1`, the outcome in assay [1], in assay [2], in assay [3] and in assay [5] was inactive. In addition, the AC50 in [4] is 31.2 µM (active).
Consider `C[C@@H](Oc1ccc(CNC(=O)c2cccnc2Oc2ccc3c(c2)OCO3)c(F)c1)C(=O)O`, for which the call in assay [1], in assay [2], in assay [3], in assay [4] and in [5] was inactive.
`CCCCCOC(C)=O`: the outcome in assay [1], in assay [2], in assay [3], in assay [4] and in assay [5] was inactive.
Consider `CCOC(N)=O`, for which the result in [1], in [2], in [3], in [4] and in assay [5] was inactive.
As for `c1ccc2c(c1)-c1cccc3c1c-2cc1ccccc13`, the molecule was called inactive in [1], in [6], in [7], in [2], in [3] and in assay [5]. For the same molecule, the molecule was classed as inactive in assay [9]. The AC50 in [4] is 19.8 µM (active); in assay [8], 7.57 µM (active).
`OCC(CO)(CO)CO`: the molecule was classed as inactive in assay [1], in assay [3], in [4] and in [5].
As to `CCn1nc(C)c2c1C(=O)NCC(c1ccc(O)cc1)=N2`, the call in [1], in assay [3] and in assay [5] was inactive.
As to `CC(C)CC(C)O` (stereo not drawn), the call in assay [1], in assay [2], in assay [3], in [4] and in assay [5] was inactive.
Take `CCN(CC)C(=S)SSC(=S)N(CC)CC`: the call in assay [10], in assay [1], in [2], in [4] and in assay [5] was inactive. For the same molecule, the AC50 was 98.7 nM (active) and 42.1 nM (active) in assay [6]; 143 nM (active) and 47.8 nM (active) in assay [7]; 118 nM (active) and 54.8 nM (active) in assay [8]; 124 nM (active) and 50 nM (active) in assay [9].
Turning to `OCCOCCOCCO`, the molecule was called inactive in [1], in assay [2], in assay [3], in assay [4] and in assay [5].
With `OCc1ccccc1`, the molecule was called inactive in assay [1], in assay [2], in assay [3], in [4] and in assay [5].
Regarding `COc1cc2c(c(OC)c1OC)-c1ccc(OC)c(=O)cc1[C@@H](NC(C)=O)CC2`, the molecule was classed as inactive in assay [1], in [3] and in assay [5]. The AC50 is 17.9 nM (active) in [6]; 0.0285 µM (active) in assay [7]; 19.8 µM (active) in assay [2]; 19.8 µM (active) in assay [4]; 0.0284 µM (active) in [8]; 27.6 nM (active) in [9].
As for `CC(C)CCCCCCOC(=O)C1CCCCC1C(=O)OCCCCCCC(C)C` (stereo not drawn), the molecule was classed as inactive in assay [1], in assay [2], in [3] and in assay [5].
Turning to `COS(C)(=O)=O`, the molecule was classed as inactive in [1], in assay [2], in [3], in [4] and in assay [5].
Consider `CCOc1ccc2[nH]cc(C(=O)NCc3ccccc3)c(=O)c2n1`, for which the call in [1], in [6], in assay [7], in [3], in [5] and in [9] was inactive. The AC50 in assay [8] was 1.23 µM (active).
Consider `CCc1cccc(CC)c1N`, for which the molecule was classed as inactive in assay [1], in [2], in [3] and in assay [5]. In addition, in [4], the AC50 is 160 µM (active).
`CCCc1ccccc1`: the call in [1], in [2], in assay [3], in assay [4] and in [5] was inactive.
For `c1ccc(C(O[C@@H]2CCCN(CCc3ccc4c(c3)OCO4)C2)c2ccccc2)cc1`, in [1], the AC50 was 29.1 µM (active). Besides, the result in assay [2], in assay [3] and in assay [5] was inactive.
For the molecule `CC(=O)c1ccccc1`, the call in assay [1], in assay [2], in assay [3], in assay [4] and in assay [5] was inactive.
Take `CCCCOC(=O)c1ccccc1`: the outcome in assay [1], in [2], in [3], in [4] and in [5] was inactive.
Take `c1ccc2cc3ccccc3cc2c1`: the outcome in assay [6], in [7], in assay [8] and in [9] was inactive.
In the case of `NNC(=O)c1ccncc1`, the result in [6], in [7], in assay [8] and in assay [9] was inactive.
In the case of `C=CCc1cc(S(=O)(=O)c2ccc(O)c(CC=C)c2)ccc1O`, in assay [2], the AC50 was 169 µM (active). The outcome in assay [4] and in assay [5] was inactive.
As for `Cn1cc[nH]c1=S`, the outcome in [6], in assay [7], in [8] and in assay [9] was inactive.
Regarding `FC(F)(F)C(F)(F)C(F)(F)C(F)(F)C(F)(F)C(F)(F)I`, the call in [6], in assay [7], in assay [8] and in assay [9] was inactive.
Consider `NCC(F)(F)C(F)(F)C(F)(F)C(F)(F)F`, for which the molecule was classed as inactive in assay [6], in [7], in assay [8] and in assay [9].
On to `CC[C@H](C)C(=O)O[C@H]1C[C@H](O)C=C2C=C[C@H](C)[C@H](CC[C@@H](O)C[C@@H](O)CC(=O)O)[C@H]21`, for which the molecule was classed as inactive in assay [6] and in [9]. Further, the concentration at half-maximal activity (AC50) was 1.92 µM (active) in [7] and 2.28 µM (active) in assay [8].
For `CCCC(CCC)C(=O)O`, the call in [6], in assay [7], in [8] and in assay [9] was inactive.
Take `OC(Cn1cncn1)(Cn1cncn1)c1ccc(F)cc1F`: the molecule was called inactive in [6], in [7], in assay [8] and in assay [9].
Take `OC(O)(C(F)C(O)(O)C(F)(F)F)C(F)(F)F`: the outcome in assay [6], in [7], in [8] and in assay [9] was inactive. In addition, in assay [8], the AC50 is 3.9 µM (active).
As to `CCc1ccc(O)c(C(C)(C)C)c1`, the molecule was called inactive in assay [2], in [4] and in assay [5].
For `O=C(Cl)C(F)(F)C(F)(F)C(F)(F)C(=O)Cl`, the molecule was classed as inactive in assay [6], in assay [8] and in assay [9]. Also, the AC50 in assay [7] was 15 µM (active).
As for `CCCCC(CC)C(=O)OCCOCCOCCOC(=O)C(CC)CCCC` (stereo not drawn), the molecule was classed as inactive in assay [1], in [3] and in assay [5].
For `OCCC(F)(F)C(F)(F)C(F)(F)C(F)(F)F`, the call in assay [6], in [7], in assay [8] and in [9] was inactive.
